Consider six compounds from PubChem BioAssay (NCATS).

Assay [1] can be described thus: AP1 Signaling Pathway (AID 357; active means well fitted curve in either direction with a large enough effect, not every such curve was filed as active;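 further: ME-180 reporter cells stimulated with EGF at its EC50 level; on the % scale 0 is the no-effect control and ±100 the full control effect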). The conditions noted are these: ME-180 AP-1-bla reporter, EGF-induced, beta-lactamase ratio, 5 h; at 7.69 µM (top of the series) unless noted. In a few lines: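 Beta-lactamase reporter under AP-1 response element, ME-180 background. Stimulus: EC50 EGF. Compound exposure 5 h, 37 °C. Detection: CCF4, 2.5 h RT, 460/530 nm. Values: AC50 from titration.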

Assay [2] concerns the target Cytochrome P450 1A2 (Homo sapiens) (UniProt P05177). Nature of the assay: p450-cyp1a2 (AID 410; calls by dose curve; further: potency means the concentration at half of the fitted maximal effect;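 on activity change, negative = inhibition: -100% = full effect of reference inhibitor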). In a few lines: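 O-Demethylation of luciferin 6' methyl ether by human CYP1A2 is monitored as luciferase luminescence. Substrate sits at Km (100uM); enzyme is 20nM. Values are scaled to 57 uM furafylline as maximal inhibition.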
Assay [3] in a line: NFAT Signaling Pathway (AID 444; active means well fitted curve in either direction with a large enough effect, not every such curve was filed as active;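 further: carbachol stimulus at about its EC50 of 1 µM final; on the % scale 0 is the no-effect control and ±100 the full control effect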). To be noted: Jurkat NFAT-bla M1, carbachol, beta-lactamase ratio, 5 h; at 7.69 µM (top of the series) unless noted. In a few lines:
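Jurkat cells with NFAT-driven β-lactamase reporter and co-expressed M1 receptor, stimulated with carbachol (final 1 uM, ~EC50), compound titration, 5 h at 37 °C. CCF4 loaded 1 h at RT; 460/530 nm ratio gave %activity and AC50.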

Assay [4] is described as follows: Stat Signaling Pathway (AID 446; active means well fitted curve in either direction with a large enough effect, not every such curve was filed as active;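 further: ME-180 cervical cancer cells given 40 pM IL-6 alongside compound; SIE-controlled beta-lactamase reporter measured as 460/530 nm FRET emission ratio; on the % scale 0 is the no-effect control and ±100 the full control effect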). To be noted: ME-180 (cervical carcinoma) SIE beta-lactamase reporter, IL-6 stimulated, 5 h; at 7.69 µM (top of the series) unless noted. In a few lines: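 Emission at 460 and 530 nm (excitation 405 nm) reports SIE-controlled beta-lactamase in ME-180 cells. Cells received compound with 40 pM IL-6 for 5 hrs at 37 C; data scaled between 300 pM IL-6 and 125 nM JAK-inhibitor controls.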

Assay [5] has as its target Glucocorticoid receptor (Homo sapiens) (UniProt P04150). Kind of assay: GR-GFP Redistribution (AID 450;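 active means compounds whose dose series gives a full or clear partial fitted curve of increased nuclear translocation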; further: potency means the concentration at half of the fitted maximal effect). The conditions noted are these: U2OS GR-GFP nuclear translocation, laser cytometry, 2 h.
Assay [6] has the same target. Nature of the assay: GR-EFC Redistribution (AID 451; calls by dose curve; further: potency means the concentration at half of the fitted maximal effect). To be noted: CHO-K1 GR-EFC translocation, beta-gal luminescence, 2 h. In a few lines:
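CHO-K1 cells expressing nuclear EA and GR-ED fragments of b-gal; compounds titrated up to 46 uM final, 2 h at 37 C. GR nuclear translocation read as complemented b-gal luminescence after 1 h RT detection.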

Assay [7] deals with Mitogen-activated protein kinase 10 (Mus musculus) (UniProt Q61831). Nature of the assay: JNK3 AlphaScreen Assay (AID 530; active means well fitted curve in either direction with a large enough effect, not every such curve was filed as active;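 further: kinase came from lysate of stimulated human HepG2 cells; signal reports phosphorylation of biotinylated GST-cJun 1-79 at Ser73 with 10 µM ATP; on the % scale 0 is the no-effect control and ±100 the full control effect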). In a few lines:
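Activity was read by AlphaScreen after JNK3-containing HepG2 lysate (cytokine pre-activated) phosphorylated biotinylated GST-cJun with 10 uM ATP at room temperature. Phospho-Ser73 cJun antibody with Protein-A acceptor beads provided detection.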

Assay [8] has as its target 3',5'-cyclic-AMP phosphodiesterase 4B (Homo sapiens) (UniProt Q07343). Kind of assay: qHTS Assay for Inhibitors of PDE-IV (AID 607; active means well fitted activation curve with a large enough effect in the main read-out, with a control signal flat, not every such curve was filed as active; further: % of control where 0% means no effect). In a few lines: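 The readout is membrane depolarisation from a cAMP-sensing CNG channel, detected with a potential dye at ex 535/em 590. Cells were HEK293-derived (endogenous PDE-IV) at 1000 cells/well, titrated up to 22.9 uM final.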
On the technique in general: In qHTS, concentration-response curves come from the screen itself.

The target of assay [9] is Guanine nucleotide-binding protein G(i) subunit alpha-1 (Homo sapiens) (UniProt P63096). Kind of assay: qHTS Assay for Inhibitors of RGS12 GoLoco Motif Activity (Green Fluorophore) (AID 879).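 Further: 0% = labeled peptide with Gαi1 and full inhibition = labeled peptide alone without protein; negative values mean loss of peptide binding seen as reduced polarization.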 The method in brief: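 A drop in FITC polarization marked displacement of the FITC-tagged RGS12 GoLoco peptide (10 nM) from Gαi1 (50 nM). Compounds were incubated 10 min at room temperature in Tris pH 7.5 buffer containing 150 mM NaCl, 0.1 mM GDP and 0.05% NP40; unlabeled peptide titration served as control.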

The nature of assay [10]: qHTS Assay for Identification of Small Molecule Agonists for Thrombopoietin (TPO) Signaling Pathway (AID 917). Further: on the % scale 0 is the no-effect control and ±100 the full control effect. In a few lines: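 Luciferase reporter (Glycoprotein IIb promoter) in IL-3-deprived Ba/F3 cells carrying human TPO receptor; compounds co-added with 26 pM TPO, incubated 24 h, 37 C. Steadylite luminescence measured after 10 min.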
Assay [11] addresses Muscarinic acetylcholine receptor M1 (Rattus norvegicus) (UniProt P08482). Kind of assay: qHTS Assay for Antagonists of Acetylcholine Muscarinic M1 Receptor: Kinetic Measurement of Intracellular Calcium Response (AID 943).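 Further: Fluo-4 calcium signal as peak divided by basal fluorescence over 4 min; nearly all actives have a fitted effect of over 75% in size.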 In a few lines:
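Antagonism is measured as inhibition of the carbachol-evoked calcium rise in CHO cells transfected with rat M1. Cells are dye-loaded, exposed to compound for 10 min, then stimulated with 100 nM carbachol (EC80).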

Assay [12] shares this target. Kind of assay: qHTS Assay for Antagonists of Acetylcholine Muscarinic M1 Receptor: Measurement of IP-One Response (AID 944). Further: nearly all actives have a fitted effect of over 75% in size. In a few lines: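 Antagonist mode with rat M1 receptor transfected into CHO cells. Compound is added first for 10 min, carbachol at its EC80 follows for 30 min, and lysis reagents then allow TR-FRET detection of accumulated IP1.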
For assay [13], the target named is Pyruvate kinase (Leishmania mexicana) (UniProt Q27686). Kind of assay: qHTS Validation Assay for Inhibitors of Leishmania Mexicana Pyruvate Kinase (AID 945).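 Further: 0% = DMSO only neutral control wells.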 In a few lines:
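Substrate mix (0.5 mM PEP, 0.1 mM ADP, 7 mM MgCl2, 50 mM KCl, pH 7.2 imidazole) received compound by pin tool, then 0.2 nM LmPYK E451W. After 1 h at room temperature, PKLight was added and luminescence measured.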

Assay [14] addresses Pyruvate kinase PKM (Homo sapiens) (UniProt P14618). Nature of the assay: qHTS Assay for Activators of Human Muscle Pyruvate Kinase (AID 954; active means well fitted curve in the direction sought with a large enough effect, not every such curve was filed as active;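 further: 0% = uninhibited enzyme and -100% = no enzyme or full thiadiazolimine inhibition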). In a few lines:
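PKM2, human, >95% pure, 0.1 nM; PEP 0.5 mM (Km), ADP 0.1 mM; 50 mM imidazole pH 7.2, 50 mM KCl, 0.01% Tween 20, 0.05% BSA; 1 h RT; luciferase luminescence readout.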

In assay [15] the target is Alpha-galactosidase A (Homo sapiens) (UniProt P06280). Kind of assay: Counterscreen for Glucocerebrosidase Inhibitors: qHTS Assay for Human alpha-Galactosidase at pH 4.5 (AID 992). Further: 0% is about no effect. In a few lines: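 Fluorogenic 4-MU alpha-D-galactoside (80 uM) hydrolysis, 2 nM enzyme, pH 4.5 citrate buffer + 0.005% Tween-20; 20 min RT; NaOH/glycine pH 10 stop; Ex365/Em440. Compounds titrated 0.7 nM–77 uM; Hill-equation AC50.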

Assay [16] has as its target alpha-glucosidase (Oryza sativa, rice) (UniProt Q653V4). Kind of assay: Counterscreen for Glucocerebrosidase Inhibitors: qHTS Assay for Rice alpha-Glucosidase at pH 5.0 (AID 997).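 Further: 0% = full activity with enzyme and -100% = basal without enzyme.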 In a few lines: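 Endpoint fluorogenic assay at pH 5.0: compounds (0.7 nM to 77 uM) titrated against 4 nM rice enzyme and 400 uM 4-MU-alpha-glucoside for 20 min at room temperature; NaOH/glycine stop, read ex 365/em 440 nm, Hill-fitted AC50.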
(In general: A counterscreen serves to expose hits that act by an unwanted route or on another target.)

Assay [17] deals with Cytochrome P450 3A4 (Homo sapiens) (UniProt P08684). Nature of the assay: qHTS Assay for Activators of Cytochrome P450 3A4 (AID 885). Further: nearly all actives have a fitted effect of over 65% in size. The method in brief:
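Activators are scored by enhanced luminescence from CYP3A4 conversion of luciferin-PPXE (25uM, equal to KM) to luciferin, after 60 min at RT with an NADPH-regenerating system.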

In assay [18] the target is Cytochrome P450 2C19 (Homo sapiens) (UniProt P33261). Nature of the assay: qHTS Assay for Inhibitors and Substrates of Cytochrome P450 2C19 (AID 899). Further: on the % scale 0 is the no-effect control and ±100 the full control effect; nearly all actives have a fitted effect of over 60% in size. In a few lines:
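Luminescent read-out of luciferin formed from Luciferin-H EGE (10uM, equal to KM). Enzyme 5nM in 50mM KPO4; compound added, 10 min at 37C, then NADPH regenerating system for 60 min at 37C. Full inhibition defined by 57uM ketoconazole.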

Assay [19] can be described thus: qHTS Assay for Identification of Small Molecule Antagonists for NFkB Signaling Pathway (AID 895; active means well fitted inhibition curve with a large enough effect in the signal ratio, with a control signal flat, not every such curve was filed as active; the % refers to the signal ratio; further: potency means the concentration at half of the fitted maximal effect). The method in brief:
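ME-180 NFkB-bla cells (beta-lactamase under NFkB response element), plated overnight, treated with compound then 10 pM TNF alpha (about EC50) for 5 hrs at 37 C. LiveBLAzer FRET read at 460/530 nm emission, 405 nm excitation.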

SMILES strings stand for the structures. Unmarked numbers belong to inactive results. Inconclusive results are not listed. The source made the active and inactive calls. Unless noted, the call rests on the fitted dose curve; in most records, active means well fitted curve in the direction sought with a large enough effect; inconclusive means small, poorly fitted or top-dose-only effect, or another doubt; inactive means no such curve, though single readings can be large; an effect the other way counts as inactive or inconclusive.

Glucocorticoid receptor (Homo sapiens), sequence (P04150 whole entry, looked up): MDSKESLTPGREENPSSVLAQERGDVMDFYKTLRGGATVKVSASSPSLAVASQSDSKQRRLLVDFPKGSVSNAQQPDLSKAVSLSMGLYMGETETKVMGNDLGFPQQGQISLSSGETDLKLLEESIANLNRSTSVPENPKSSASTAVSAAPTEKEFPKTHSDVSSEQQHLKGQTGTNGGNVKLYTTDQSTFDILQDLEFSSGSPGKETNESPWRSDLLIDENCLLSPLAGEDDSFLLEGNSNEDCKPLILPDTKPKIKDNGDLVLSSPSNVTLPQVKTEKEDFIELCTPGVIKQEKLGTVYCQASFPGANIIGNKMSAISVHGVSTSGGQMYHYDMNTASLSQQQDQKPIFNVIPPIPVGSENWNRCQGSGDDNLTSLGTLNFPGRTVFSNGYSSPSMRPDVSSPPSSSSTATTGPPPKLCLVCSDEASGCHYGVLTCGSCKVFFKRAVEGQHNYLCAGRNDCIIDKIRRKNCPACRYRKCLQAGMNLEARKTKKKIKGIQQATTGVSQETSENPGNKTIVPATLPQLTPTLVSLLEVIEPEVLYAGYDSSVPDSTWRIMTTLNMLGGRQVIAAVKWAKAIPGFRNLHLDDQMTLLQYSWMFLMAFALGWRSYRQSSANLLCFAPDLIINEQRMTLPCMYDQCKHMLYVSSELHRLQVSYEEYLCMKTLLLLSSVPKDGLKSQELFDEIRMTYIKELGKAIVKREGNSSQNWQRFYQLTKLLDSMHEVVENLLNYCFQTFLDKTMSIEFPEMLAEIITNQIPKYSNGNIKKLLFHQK
Pyruvate kinase (Leishmania mexicana), sequence (Q27686 2-499 E452W): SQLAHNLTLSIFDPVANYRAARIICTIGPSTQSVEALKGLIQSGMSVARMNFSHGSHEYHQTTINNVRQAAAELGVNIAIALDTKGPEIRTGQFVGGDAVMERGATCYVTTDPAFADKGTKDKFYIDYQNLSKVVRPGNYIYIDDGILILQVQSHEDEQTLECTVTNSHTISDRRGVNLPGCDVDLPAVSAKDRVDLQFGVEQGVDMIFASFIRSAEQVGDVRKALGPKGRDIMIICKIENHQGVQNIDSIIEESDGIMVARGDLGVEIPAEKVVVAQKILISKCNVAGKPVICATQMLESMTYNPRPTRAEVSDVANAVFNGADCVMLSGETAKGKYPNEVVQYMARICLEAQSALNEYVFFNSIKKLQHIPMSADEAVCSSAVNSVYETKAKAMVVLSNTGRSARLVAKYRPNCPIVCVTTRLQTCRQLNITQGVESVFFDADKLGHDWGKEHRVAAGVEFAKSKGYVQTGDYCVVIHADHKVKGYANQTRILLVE
Cytochrome P450 1A2 (Homo sapiens), sequence (P05177 whole entry, looked up): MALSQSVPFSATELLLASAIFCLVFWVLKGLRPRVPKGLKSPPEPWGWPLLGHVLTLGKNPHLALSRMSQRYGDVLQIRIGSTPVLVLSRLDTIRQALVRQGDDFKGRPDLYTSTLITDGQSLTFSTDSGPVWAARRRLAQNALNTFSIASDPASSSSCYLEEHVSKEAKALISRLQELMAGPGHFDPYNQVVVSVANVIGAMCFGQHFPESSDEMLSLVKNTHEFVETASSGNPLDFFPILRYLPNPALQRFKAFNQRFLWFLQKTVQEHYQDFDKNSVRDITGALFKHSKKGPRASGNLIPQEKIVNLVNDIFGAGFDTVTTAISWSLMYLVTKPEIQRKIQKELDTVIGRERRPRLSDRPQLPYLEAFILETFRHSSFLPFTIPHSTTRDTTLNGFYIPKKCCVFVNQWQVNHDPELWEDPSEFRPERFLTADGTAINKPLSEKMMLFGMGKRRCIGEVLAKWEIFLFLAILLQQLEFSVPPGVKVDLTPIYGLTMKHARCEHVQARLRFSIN
3',5'-cyclic-AMP phosphodiesterase 4B (Homo sapiens), sequence (Q07343 whole entry, looked up): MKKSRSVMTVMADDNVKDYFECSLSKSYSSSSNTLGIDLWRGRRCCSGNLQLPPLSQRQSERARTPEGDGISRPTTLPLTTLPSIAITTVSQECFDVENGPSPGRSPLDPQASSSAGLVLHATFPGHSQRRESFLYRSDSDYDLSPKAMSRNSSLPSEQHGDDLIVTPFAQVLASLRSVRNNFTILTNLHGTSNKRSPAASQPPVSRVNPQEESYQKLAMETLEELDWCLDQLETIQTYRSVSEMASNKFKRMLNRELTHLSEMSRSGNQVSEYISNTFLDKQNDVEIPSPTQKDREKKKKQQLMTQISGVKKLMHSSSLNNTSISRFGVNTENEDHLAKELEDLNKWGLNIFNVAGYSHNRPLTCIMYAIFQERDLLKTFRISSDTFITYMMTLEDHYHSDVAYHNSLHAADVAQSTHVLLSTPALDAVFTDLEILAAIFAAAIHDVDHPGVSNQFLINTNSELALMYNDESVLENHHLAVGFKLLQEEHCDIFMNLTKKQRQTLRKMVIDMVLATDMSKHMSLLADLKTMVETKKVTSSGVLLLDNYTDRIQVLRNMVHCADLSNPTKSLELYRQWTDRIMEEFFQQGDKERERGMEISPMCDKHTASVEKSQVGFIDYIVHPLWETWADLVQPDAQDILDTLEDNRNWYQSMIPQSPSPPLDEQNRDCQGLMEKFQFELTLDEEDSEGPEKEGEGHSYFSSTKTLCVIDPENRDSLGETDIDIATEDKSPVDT
Alpha-galactosidase A (Homo sapiens), sequence (P06280 whole entry, looked up): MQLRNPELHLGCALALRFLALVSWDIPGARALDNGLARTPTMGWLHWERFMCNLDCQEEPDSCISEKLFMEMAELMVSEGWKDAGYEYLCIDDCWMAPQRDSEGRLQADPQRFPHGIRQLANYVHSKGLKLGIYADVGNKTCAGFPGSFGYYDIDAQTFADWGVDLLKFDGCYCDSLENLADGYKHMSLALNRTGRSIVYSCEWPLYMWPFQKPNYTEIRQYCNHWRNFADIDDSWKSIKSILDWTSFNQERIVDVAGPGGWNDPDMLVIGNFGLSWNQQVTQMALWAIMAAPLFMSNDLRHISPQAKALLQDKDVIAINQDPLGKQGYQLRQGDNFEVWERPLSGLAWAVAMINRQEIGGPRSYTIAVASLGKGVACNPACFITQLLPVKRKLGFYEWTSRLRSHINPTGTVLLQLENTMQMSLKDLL
Guanine nucleotide-binding protein G(i) subunit alpha-1 (Homo sapiens), sequence (P63096 whole entry, looked up): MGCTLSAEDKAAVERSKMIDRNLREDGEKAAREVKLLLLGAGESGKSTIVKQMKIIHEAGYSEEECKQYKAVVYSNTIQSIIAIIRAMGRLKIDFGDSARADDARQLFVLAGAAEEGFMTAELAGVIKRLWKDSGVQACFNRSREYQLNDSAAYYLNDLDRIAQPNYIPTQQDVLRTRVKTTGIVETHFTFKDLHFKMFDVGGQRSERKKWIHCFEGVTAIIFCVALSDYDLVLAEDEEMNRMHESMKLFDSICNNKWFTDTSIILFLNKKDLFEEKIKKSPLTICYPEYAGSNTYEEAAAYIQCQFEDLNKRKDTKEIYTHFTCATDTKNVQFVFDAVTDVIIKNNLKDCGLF
Pyruvate kinase PKM (Homo sapiens), sequence (P14618 whole entry, looked up): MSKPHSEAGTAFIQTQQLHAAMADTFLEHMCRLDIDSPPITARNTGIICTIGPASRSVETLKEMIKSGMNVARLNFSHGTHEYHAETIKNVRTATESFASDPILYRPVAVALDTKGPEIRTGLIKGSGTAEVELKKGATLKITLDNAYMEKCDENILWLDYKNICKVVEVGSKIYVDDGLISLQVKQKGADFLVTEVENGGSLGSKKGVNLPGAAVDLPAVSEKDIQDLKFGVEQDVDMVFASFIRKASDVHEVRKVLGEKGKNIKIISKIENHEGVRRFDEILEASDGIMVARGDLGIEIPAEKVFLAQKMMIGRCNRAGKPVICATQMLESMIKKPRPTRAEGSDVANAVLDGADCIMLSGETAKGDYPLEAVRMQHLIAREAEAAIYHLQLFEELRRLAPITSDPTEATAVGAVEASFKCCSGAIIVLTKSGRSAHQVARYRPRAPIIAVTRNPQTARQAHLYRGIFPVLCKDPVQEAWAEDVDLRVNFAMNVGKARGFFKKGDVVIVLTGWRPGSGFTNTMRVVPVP
Muscarinic acetylcholine receptor M1 (Rattus norvegicus), sequence (P08482 whole entry, looked up): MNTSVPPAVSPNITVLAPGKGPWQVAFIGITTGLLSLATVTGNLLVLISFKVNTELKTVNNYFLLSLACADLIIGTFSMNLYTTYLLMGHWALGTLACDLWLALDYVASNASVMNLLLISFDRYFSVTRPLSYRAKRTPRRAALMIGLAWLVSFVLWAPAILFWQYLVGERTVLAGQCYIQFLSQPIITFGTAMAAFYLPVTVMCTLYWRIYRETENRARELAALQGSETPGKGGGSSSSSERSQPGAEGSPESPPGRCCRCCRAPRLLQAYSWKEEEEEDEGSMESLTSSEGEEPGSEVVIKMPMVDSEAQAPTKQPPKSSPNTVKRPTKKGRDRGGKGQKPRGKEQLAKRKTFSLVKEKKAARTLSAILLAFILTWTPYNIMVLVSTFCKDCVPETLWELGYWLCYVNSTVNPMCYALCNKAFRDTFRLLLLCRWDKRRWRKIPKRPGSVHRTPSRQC
Cytochrome P450 3A4 (Homo sapiens), sequence (P08684 whole entry, looked up): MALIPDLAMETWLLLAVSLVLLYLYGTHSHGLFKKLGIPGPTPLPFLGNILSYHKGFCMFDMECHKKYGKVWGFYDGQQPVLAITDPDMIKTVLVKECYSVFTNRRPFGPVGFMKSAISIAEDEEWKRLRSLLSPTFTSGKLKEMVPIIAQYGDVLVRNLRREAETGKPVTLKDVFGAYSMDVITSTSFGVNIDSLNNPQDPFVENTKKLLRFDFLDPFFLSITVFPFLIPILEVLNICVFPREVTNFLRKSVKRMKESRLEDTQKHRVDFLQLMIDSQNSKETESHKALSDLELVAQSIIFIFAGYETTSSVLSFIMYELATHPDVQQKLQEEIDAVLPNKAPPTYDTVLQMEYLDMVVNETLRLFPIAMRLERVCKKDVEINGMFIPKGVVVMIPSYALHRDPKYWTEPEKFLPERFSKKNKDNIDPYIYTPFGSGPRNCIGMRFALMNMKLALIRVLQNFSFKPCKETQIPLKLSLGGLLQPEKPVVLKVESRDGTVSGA

Consider `N[C@H](CCC(=O)NCS(=O)(=O)O)C(=O)O`, for which the results for the activity change, negative = inhibition in assay [1] and in [3] were 3.52% [at 38 µM] and 4.56% [at 38 µM], respectively. Besides, the Potency result in assay [2], in [7], in assay [8], in [11], in [12] and in assay [16] was “inactive” throughout. Moreover, the activity, negative = inhibition in assay [4] is -7.51% [at 38 µM]. The Potency in assay [5] and in assay [6] was above 46 µM in each case. Besides, the outcome in assay [9], in assay [10], in assay [13], in [14] and in assay [15] was inactive.

Take `N#CCCn1c(=O)c(CCc2ccccc2)nc2cnc(Oc3ccccc3)nc21`: the activity change, negative = inhibition was -21% in assay [1] and -2.26% in assay [3]. Besides, the values for the Potency in assay [2], in assay [5] and in [6] were 12.6 µM (active), above 9.22 µM and above 46 µM, respectively. Further, in assay [4], the activity, negative = inhibition was -14.5%. The Potency entry in assay [7], in assay [8] and in assay [17] was “inactive” in each case.

For `CCCCCCCCCC[Si](C)(C)CCC(=O)N[C@@H](Cc1ccc(C)cc1)c1ccccc1`, the activity change, negative = inhibition in assay [1] was 20.2% [at 38 µM]; in [3] it was -7.96% [at 38 µM]. In addition, the Potency was 31.6 µM (active) in assay [2], above 46 µM in assay [5] and above 46 µM in [6]. Further, the activity, negative = inhibition in assay [4] is -5.69% [at 38 µM]. For the same compound, the Potency entry in [7], in assay [8], in assay [18], in [12] and in assay [16] was “inactive” each time. The result in assay [9], in assay [13], in [14] and in [15] was inactive.

For the compound `O=C(O)CC[C@@H](NC(=O)c1ccccc1C(=O)O)C(=O)O`, the activity change, negative = inhibition in [1] was 10.1% [at 38 µM]; in assay [3] it was 6.53% [at 38 µM]. Also, the Potency result in [2], in assay [7], in assay [8], in [12] and in assay [16] was “inactive” in each case. Also, the activity, negative = inhibition in assay [4] is -11.8% [at 38 µM]. In addition, the Potency in [5] and in assay [6] was above 46 µM each time. The result in assay [9], in [10], in [13] and in assay [15] was inactive.

With `Nc1nc(N)c2nc(CNc3ccc(C(=O)N[C@H](CCC(=O)O)C(=O)O)cc3)cnc2n1`, the activity change, negative = inhibition in assay [1] was 1.47% [at 38 µM]; in assay [3], 13.5% [at 38 µM]. Besides, the Potency entry in [2], in assay [7], in [8] and in assay [16] was “inactive” in each case. Besides, in assay [4], the activity, negative = inhibition was -0.643% [at 38 µM]. Besides, the Potency in assay [5] and in assay [6] was above 46 µM each time. In addition, the result in [9], in assay [10], in assay [13], in assay [14] and in assay [15] was inactive.

Turning to `C[C@H]1CN(S(=O)(=O)c2cccc3cnccc23)CCN1`, the activity change, negative = inhibition in assay [1] was -12.4% [at 38 µM]; in [3] it was 1.25% [at 38 µM]. In addition, the Potency result in assay [2], in assay [7], in [8], in assay [17], in assay [11] and in [12] was “inactive” each time. Moreover, in [16], the Potency result is “inactive”. For the same compound, the activity, negative = inhibition in assay [4] is 2.7% [at 38 µM]. For the same compound, the figures for the Potency in assay [5], in assay [6] and in [19] were above 46 µM, above 46 µM and 2.82 µM (active), respectively. Also, the outcome in [9], in assay [10], in assay [13], in [14] and in [15] was inactive.
